High-throughput results: PubChem BioAssay, National Center for Advancing Translational Sciences (NCATS)
Rows were chosen to be rich in hits. Some 19% of all compounds tested hit in one or more screens of this group.
DT40 TDP1 no CPT – qHTS for Inhibitors of human tyrosyl-DNA phosphodiesterase 1 (TDP1): qHTS in cells in absence of CPT | AID 686978, 2013 | Potency, µM (top dose mostly 46.2 µM), usual class: inhibitors | DT40 Tdp1-/- hTDP1 cells, no CPT, ATP luminescence, 48 h | 420,000 tested, 15% active; note: nearly all actives have a fitted effect of over 55% in size
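Readout: luminescence from CellTiter-Glo after 30 min in the dark at RT. Cells: DT40 Tdp1-/- with stable hTDP1, 400/well. Exposure: compounds alone, ≥48 hr, 37 °C.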
HT1080-NT tox – kills 2HG-producing HT-1080-NT fibrosarcoma cells | 360,000 tested, 1.6% active | AID 686970 | HT-1080-NT fibrosarcoma viability, CellTiter-Glo ATP luminescence, 48 h | Potency, µM (series often up to 46.1 µM), most hits filed as cytotoxic;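 note: NT is the 2HG producing partner of a matched IDH1 knockdown line; nearly all actives have a fitted effect of over 55% in size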
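Viability by CellTiter-Glo luminescence after 48 h compound exposure at 37C of HT-1080-NT cells (750/well, RPMI, 5% FBS). % activity scaled between DMSO wells and medium-only wells, then curve-fitted and categorized by curve class.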
HT1080 IDH1KD tx – kills HT-1080 cells with IDH1 knockdown | 360,000 tested, 2% active | Potency, µM (series often up to 46.1 µM), actives largely listed as cytotoxic | HT-1080 IDH1 knockdown viability, ATP luminescence, 48 h
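CellTiter-Glo luminescence after 48 h compound exposure at 37 degrees C of IDH1-knockdown HT-1080 cells in 5% FBS RPMI. %Activity scaled between DMSO wells and cell-free media wells, with curves fitted and assigned curve classes.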
ELG1 DNA repair – ELG1-dependent DNA repair inhibition. 330,000 tested, 2.3% active. Potency, µM (series often up to 46.1 µM), actives largely listed as inhibitors. HEK293T ELG1-luciferase reporter, luminescence, 16 h; DNA damage induced by 5-fluorouridine; note: nearly all actives have a fitted effect of over 55% in size
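HEK293T cells expressing luciferase-tagged ELG1 (2,000/well) received 5-Fluorouridine plus compound or DMSO for 16 hr at 37 °C. Luciferase was read by ONE-Glo luminescence after 30 min at room temperature.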
DT40 TDP1 CPT – growth inhibition of DT40 Tdp1-/-;hTDP1 cells with camptothecin (screen for TDP1 inhibitors); chicken DT40 Tdp1-/-;hTDP1 cells + 20 nM CPT, ATP luminescence, 48 h; Potency, µM (doses to about 46.2 µM), actives largely listed as inhibitors; 420,000 tested, 12% active; AID 686979; note: nearly all actives have a fitted effect of over 55% in size
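Chicken DT40 Tdp1-/- cells stably complemented with human TDP1 were seeded at 400 cells/well in medium containing 20 nM camptothecin, exposed to pin-transferred compounds, and grown at 37 °C for at least 48 hr. Viability was read as ATP luminescence.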
IL-1B inflam inh – inflammasome signaling inhibition, IL-1 beta readout; 360,000 tested, 4.7% active; activity change, % at 57.5 µM; AID 743279; THP-1 LPS/ATP IL-1B secretion, AlphaLISA, 16 h; active compounds read low; in the data active = activity change below about -50%; inconclusive = mostly about -30% to -49%
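THP-1 cells pretreated 1 hr with compounds (up to 57.5 uM final), then stimulated with LPS (250 ng/mL final) plus ATP (1.25 mM final); secreted IL-1B measured by AlphaLISA after 16 hr, decreased signal indicating inhibition.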
Large screens that a line does not name were inactive. Unless noted, calls come from the whole dose curve; as a rule, active = well fitted curve in the direction sought with a large enough effect; inconclusive = small, poorly fitted or top-dose-only effect, or another doubt; inactive = no such curve, though single readings can be large; an effect the other way counts as inactive or inconclusive.

COc1cc(CNC(=O)c2cc(-c3cc(Cl)ccc3C)n[nH]2)cc(OC)c1	DT40 TDP1 no CPT inconclusive, DT40 TDP1 CPT 26µM (no result: ELG1 DNA repair)
CN1CCN(S(=O)(=O)c2ccc(Oc3cccc(C(F)(F)F)c3)nc2)CC1	DT40 TDP1 no CPT inconclusive, ELG1 DNA repair inconclusive, DT40 TDP1 CPT inconclusive
O=c1[nH]c(CSc2nc(-c3ccccc3)cs2)nc2ccccc12	DT40 TDP1 no CPT inconclusive, ELG1 DNA repair inconclusive, DT40 TDP1 CPT inconclusive
CCOc1ncccc1C(=O)NCc1ccc(OC)cc1	DT40 TDP1 no CPT 14.6µM, HT1080-NT tox inconclusive, HT1080 IDH1KD tx 8.91µM, DT40 TDP1 CPT 16.4µM
CCCCCCCCCCCCCCCC[n+]1ccc(C)cc1	DT40 TDP1 no CPT 0.5µM, DT40 TDP1 CPT 0.89µM (no result: HT1080-NT tox, HT1080 IDH1KD tx, ELG1 DNA repair, IL-1B inflam inh)
CCCCCCC1CC(/C(C)=N\NC(N)=O)OC1=O (stereo not given)	none
CN(C)S(=O)(=O)c1ccc(C(=O)Nc2ccc(-n3nncc3-c3ccccc3)cc2)cc1	DT40 TDP1 no CPT 14.6µM, DT40 TDP1 CPT 20.6µM (no result: HT1080-NT tox, HT1080 IDH1KD tx, ELG1 DNA repair, IL-1B inflam inh)
COc1ccc(-n2cnc(=S)[nH]c2=S)cc1	DT40 TDP1 no CPT 0.326µM, HT1080-NT tox inconclusive, DT40 TDP1 CPT 0.581µM, IL-1B inflam inh inconclusive (no result: ELG1 DNA repair)
COc1cc(-c2coc3c(C(=O)NC4CCCCC4)cccc23)ccc1O	DT40 TDP1 no CPT inconclusive, HT1080-NT tox 16µM, HT1080 IDH1KD tx 21µM, DT40 TDP1 CPT 18µM, IL-1B inflam inh inconclusive (no result: ELG1 DNA repair)
Cn1c(=O)n(C)c2cc(NC(=O)Cc3ccccc3[N+](=O)[O-])ccc21	DT40 TDP1 no CPT inconclusive, ELG1 DNA repair inconclusive
CCOC(=O)C1CN(S(=O)(=O)c2ccc(C)cc2)CCN1S(=O)(=O)c1ccc(C)cc1 (stereo not given)	DT40 TDP1 no CPT inconclusive, DT40 TDP1 CPT inconclusive
Cc1ccc2oc(=O)c(-c3nc(-c4cccs4)no3)cc2c1	none (no result: HT1080-NT tox, HT1080 IDH1KD tx, ELG1 DNA repair, IL-1B inflam inh)
CC(=O)c1cc(O)c2ccccc2c1O	DT40 TDP1 no CPT 4.61µM, ELG1 DNA repair inconclusive, DT40 TDP1 CPT 14.6µM
CC(=O)Nc1cccc(-c2csc(C(O)c3ccccc3)n2)c1 (stereo not given)	DT40 TDP1 CPT inconclusive (no result: ELG1 DNA repair)
COc1ccc(/C=C/C(=O)N(CC(C)C)CC(C)C)cc1Br	DT40 TDP1 no CPT 16µM, DT40 TDP1 CPT 16µM, IL-1B inflam inh inconclusive
O=[N+]([O-])c1cccc(-c2nc(NCc3ccccc3)c3ccccc3n2)c1	DT40 TDP1 no CPT inconclusive, ELG1 DNA repair inconclusive, DT40 TDP1 CPT inconclusive
COc1nc(OC)nc(N2CCC(C(=O)NCc3ccco3)CC2)n1	none
COc1ccc(NC(=O)C(C)Sc2cc(-c3ccccc3)nc(C)n2)cc1Cl (stereo not given)	DT40 TDP1 no CPT 21µM, DT40 TDP1 CPT 21µM (no result: HT1080-NT tox, HT1080 IDH1KD tx, ELG1 DNA repair, IL-1B inflam inh)
COc1ccc2[nH]cc(CCNC(=O)Nc3ccccc3C)c2c1	none
CCC(=O)N1CCN(c2ccc(NC(=O)COc3ccccc3[N+](=O)[O-])cc2)CC1	DT40 TDP1 no CPT 10µM, ELG1 DNA repair 23µM, DT40 TDP1 CPT 15µM, IL-1B inflam inh inconclusive
CCCc1cc(=O)[nH]c(SCC(=O)N2CCOCC2)n1	none
O=C(Nc1ccccc1C(=O)Nc1nccs1)c1ccccc1	DT40 TDP1 no CPT inconclusive, HT1080-NT tox inconclusive, HT1080 IDH1KD tx inconclusive, DT40 TDP1 CPT inconclusive (no result: ELG1 DNA repair)
Cn1c(=O)c2c(nc(N/N=C/c3ccncc3)n2Cc2ccccc2)n(C)c1=O	DT40 TDP1 no CPT inconclusive, DT40 TDP1 CPT inconclusive
COc1ccc(OC)c(N(CC(=O)NCc2ccccc2)S(=O)(=O)c2ccccc2)c1	DT40 TDP1 no CPT inconclusive, DT40 TDP1 CPT 12µM (no result: HT1080-NT tox, HT1080 IDH1KD tx, ELG1 DNA repair, IL-1B inflam inh)
COc1cc(-c2coc3c(C(=O)NCc4ccc(N(C)C)cc4)cccc23)ccc1O	DT40 TDP1 no CPT inconclusive, HT1080-NT tox inconclusive, HT1080 IDH1KD tx inconclusive, DT40 TDP1 CPT 16µM, IL-1B inflam inh -53 (no result: ELG1 DNA repair)
O=C(N/N=C/c1cn(Cc2ccccc2)c2ccccc12)c1cccnc1	DT40 TDP1 no CPT inconclusive, DT40 TDP1 CPT inconclusive
COc1ccc(-c2cc(-c3ccccc3)nc(SC(C)C(=O)O)c2C#N)cc1 (stereo not given)	DT40 TDP1 no CPT 25.9µM, HT1080 IDH1KD tx inconclusive, DT40 TDP1 CPT inconclusive
